Data published in PubChem BioAssay (NCATS).
“And” between values parts separate entries of the source, which are not always exact repeats. Equal values may be shown once. Results filed as inconclusive are left out. A call without a number means that no potency is given here. A number with no mark means an inactive call. The source made the active and inactive calls. Unless noted, the call rests on the fitted dose curve; in most records, active means well fitted curve in the direction sought with a large enough effect; inconclusive means small, poorly fitted or top-dose-only effect, or another doubt; inactive means no such curve, though single readings can be large; an effect the other way counts as inactive or inconclusive.

Columns and labels:
[1] = Cell Proliferation Assay against the TMD8 Cell Line (Caspase readout at 16 hrs) (AID 651712); further: potency means the concentration at half of the fitted maximal effect
Method in brief: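 TMD8 cells (500/well) in phenol-red-free RPMI with glutamine, 5% FBS, were exposed to compounds for 16 h at 37 °C. Caspase 3/7 activation was read by Caspase-Glo luminescence; percent activity normalised to DMSO (0%) and 9.2 uM bortezomib final (100%).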

[2] = Cell Proliferation Assay against the TMD8 Cell Line (Caspase readout at 8 hrs) (AID 651713); further: potency means the concentration at half of the fitted maximal effect
Method in brief: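 Percent activity derived from Caspase-Glo signal, DMSO set to 0% and bortezomib (9.2 uM final) to 100%. TMD8 cells were exposed to compound for 8 h in RPMI with 5% FBS.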

[3] = qHTS assay for small molecule agonists of the antioxidant response element (ARE) signaling pathway (AID 651741; active means well fitted activation curve with a large enough effect in the signal ratio; the % refers to the signal ratio)
Method in brief: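 ARE-bla HepG2 cells (beta-lactamase reporter under ARE control) were plated at 2,000 cells/well, preincubated 5 h at 37 C/5% CO2, then treated with DMSO-dissolved compounds for 16 h at 37 C; LiveBLAzer B/G FRET substrate added, fluorescence read after 2 h at room temperature.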

[4] = qHTS assay for small molecule activators of the p53 signaling pathway (AID 651743; active means well fitted activation curve with a large enough effect in the signal ratio, not every such curve was filed as active; the % refers to the signal ratio; further: potency means the concentration at half of the fitted maximal effect; on activation: series mostly up to about 92 µM); conditions: HCT-116 p53RE-bla, beta-lactamase FRET ratio, 16 h; activation: stronger effect = higher value
Method in brief: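 p53RE-bla HCT-116 cells with a stably integrated beta-lactamase reporter under p53 response elements were plated, rested 5 hours at 37 C/5% CO2, then exposed to compounds in DMSO for 16 hours at 37 C. LiveBLAzer B/G FRET substrate was read after 2 hours at room temperature.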

[5] = qHTS assay for small molecule activators of the nuclear factor-kappa B (NF-kB) signaling pathway (AID 651749; active means well fitted activation curve with a large enough effect in the signal ratio; the % refers to the signal ratio; further: series mostly up to about 77 µM); conditions: NF-kB-bla ME-180 cells, beta-lactamase FRET ratio, 16 h; stronger effect = higher value
Method in brief: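 ME-180 cells stably carrying a beta-lactamase reporter under an NF-kB response element were exposed to compound or DMSO vehicle for 16 hr at 37C, 5% CO2. Pathway activation was read by FRET, since reporter expression disrupts FRET.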

[6] = qHTS assay for environmental chemicals that activate the Aryl hydrocarbon Receptor (AhR) signaling pathway (AID 651777); conditions: 1A2-DRE human hepatoma cells, luciferase, 24 h; activation: stronger effect = higher value; further: nearly all actives have a fitted effect of over 15% in size
Method in brief: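 Human hepatoma 1A2-DRE cells, stably carrying a dioxin response element and CYP1A2 promoter driving luciferase, were exposed to compounds for 24 hr at 37 C and 5% CO2. Luciferase signal was then read after 30 min One-Glo at room temperature.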

[7] = qHTS assay for small molecule disruptors of the mitochondrial membrane potential - 1 hr assay (AID 651754; calls by dose curve; further: potency means the concentration at half of the fitted maximal effect; nearly all actives have a fitted effect of over 35% in size)
Method in brief: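 Steps: seed HepG2 cells and let attach overnight; pin-transfer compound or vehicle; incubate 1 hr at 37C; add Mito-MPS dye for 30 min; read two-channel fluorescence for monomer and aggregate forms.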

[8] = qHTS assay for small molecule disruptors of the mitochondrial membrane potential - 5 hr assay (AID 651755; calls by dose curve; further: potency means the concentration at half of the fitted maximal effect; nearly all actives have a fitted effect of over 40% in size)
Method in brief: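 HepG2 cells, attached overnight at 37C, were exposed to compound or DMSO for 5 hr at 37C, 5% CO2. Mito-MPS dye was then added for 30 min, and fluorescence read at 490/535 nm (monomers) and 540/590 nm (aggregates).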

[9] = target: Tumor necrosis factor (Homo sapiens) (UniProt P01375); test: qHTS assay to identify small molecules that stimulate Tumor Necrosis Factor-alpha (TNF-alpha) secretion (AID 651757; active means well fitted curve in the direction sought with a large enough effect in the signal ratio; the % refers to the signal ratio; further: potency means the concentration at half of the fitted maximal effect)
Method in brief: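 Secreted TNF-alpha from compound-treated THP-1 cells (17 hrs, 37 C) was quantified with a homogeneous time-resolved fluorescence antibody assay.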

[10] = qHTS assay to identify small molecules that stimulate interleukin-8 (IL-8) secretion (AID 651758; active means well fitted activation curve with a large enough effect in the signal ratio; the % refers to the signal ratio)
Method in brief: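 THP-1, 2000 cells/well; cpd 16 h, 37 C; add cryptate + XL665 anti-IL-8 Abs; RT 1-3 h; TR-FRET read.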

Chain of Tumor necrosis factor (Homo sapiens) (P01375 whole entry, looked up): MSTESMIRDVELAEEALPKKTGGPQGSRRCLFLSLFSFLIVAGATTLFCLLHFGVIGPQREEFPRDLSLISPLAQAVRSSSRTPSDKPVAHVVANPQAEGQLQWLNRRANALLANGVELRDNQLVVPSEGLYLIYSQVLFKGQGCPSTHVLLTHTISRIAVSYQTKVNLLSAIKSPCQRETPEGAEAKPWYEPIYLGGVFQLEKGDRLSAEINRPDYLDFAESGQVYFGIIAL

## C[C@@H](N)C1CCC(C(=O)Nc2ccncc2)CC1 (some centres undefined)
[1]
  Potency: inactive
[2]
  Potency: inactive

## COc1cc(OC)c(C(=O)CCCN2CCCC2)c(OC)c1
[3]
  Potency: inactive
[4]
  activation: -0.273%
[5]
  activation: -0.152%
[6]
  activation: -1.93%

## CN(C)c1ccc2nc3ccc(=[N+](C)C)cc-3sc2c1
[4]
  Potency: 20 µM (active)
[7]
  Potency: 3.76 µM (active)
[8]
  Potency: 5.31 µM (active)
[9]
  Potency: 10.6 µM (active)
[6]
  activation: -2.65%

## CCc1nc(N)nc(N)c1-c1ccc(Cl)cc1
[9]
  Potency: inactive
[10]
  outcome: inactive
[6]
  activation: 1.47% and 0.312%

## Cc1cccc(C#Cc2ccccc2)n1
[1]
  Potency: inactive

## O=c1c(O)c(-c2ccc(O)cc2O)oc2cc(O)cc(O)c12
[4]
  activation: -1.48%
[6]
  activation: 4.65%

## Cc1nc(Nc2ncc(C(=O)Nc3c(C)cccc3Cl)s2)cc(N2CCN(CCO)CC2)n1
[2]
  Potency: inactive

## CC(C)C[C@H](NC(=O)[C@H](Cc1ccccc1)NC(=O)c1cnccn1)B(O)O
[1]
  Potency: 0.0026 µM (active)
[2]
  Potency: 0.833 µM (active)

## CC(=O)Nc1ccc(O)cc1
[3]
  Potency: inactive
[9]
  Potency: inactive
[6]
  activation: 1.7% and -0.186%

## S=c1nc[nH]c2nc[nH]c12
[1]
  Potency: inactive
[2]
  Potency: inactive

## CCN(CCO)CCCC(C)Nc1ccnc2cc(Cl)ccc12 (centres undefined)
[1]
  Potency: inactive
[2]
  Potency: inactive

## Cc1cccc(-c2[nH]ncc2-c2ccc3ncccc3n2)n1
[1]
  Potency: inactive
[2]
  Potency: inactive

## CCOC(=O)C1=C(O)C(=O)N(Cc2ccccc2)C1
[1]
  Potency: inactive
[2]
  Potency: inactive

## CCN(CC)C(=S)SSC(=S)N(CC)CC
[3]
  Potency: inactive
[4]
  activation: 4.22%
[5]
  activation: 0.724%
